In PubChem BioAssay (NCI) one finds growth data, which are given here for seven compounds.

Among the test systems are SR leukemia; RPMI-8226 leukemia; OVCAR-8 ovarian; OVCAR-5 ovarian; OVCAR-4 ovarian; SK-OV-3 ovarian; IGROV1 ovarian; OVCAR-3 ovarian; HS 578T breast; NCI/ADR-RES ovarian; T-47D breast; BT-549 breast; MDA-MB-435 melanoma; SW-620 colon; MCF7 breast; HCT-116 colon; HCC-2998 colon; KM12 colon; MDA-MB-468 breast.
Holding throughout (assay): NCI-60 one-dose screen, 48 h (100 = growth as untreated, 0 = no growth, -100 = all killed)
Holding throughout (conditions): 10 µM unless noted

Where “and” joins values, the source holds several entries; their conditions need not be identical. Identical values can stand only once. This is part of a sample that, as a whole, favours compounds with a hit. Of some 83,000 tested, about 20% had one in any assay.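 In brief: 96-well plates, 48 h treatment, single concentration, percent growth endpoint.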 Calls of active or inactive are those of the source. How the source made its calls: active means growth percent below 10; inactive means the rest.

Regarding `COc1cc(C=O)ccc1Oc1nc(Nc2ccc(F)cc2)nc(N(C)C)n1`, the growth in the assay on SR leukemia was 70.9% (inactive) and 6.2% (active); in the assay on RPMI-8226 leukemia it was 60% (inactive) and 67% (inactive); with OVCAR-8 ovarian, 85.3% (inactive) and 56.7% (inactive); with OVCAR-5 ovarian it was 100% (inactive) and 105% (inactive); in the assay on OVCAR-4 ovarian it was 56.4% (inactive) and 47.8% (inactive); with SK-OV-3 ovarian, 87.6% (inactive) and 122% (inactive). In addition, the growth in the assay with IGROV1 ovarian is 96.7% (inactive) and 49.3% (inactive); with OVCAR-3 ovarian it was 62.1% (inactive) and 78.7% (inactive); with HS 578T breast, 85.5% (inactive) and 41.5% (inactive); in the assay on NCI/ADR-RES ovarian, 81.7% (inactive) and 54.3% (inactive); in the assay with T-47D breast, 33.3% (inactive) and 66.1% (inactive); with BT-549 breast, 77.3% (inactive) and 16.5% (inactive). Also, the growth with MDA-MB-435 melanoma was 71.1% (inactive) and 88.1% (inactive); in the assay with SW-620 colon, 94.4% (inactive) and 50.4% (inactive); in the assay with MCF7 breast it was 53.2% (inactive) and 45.4% (inactive); in the assay with HCT-116 colon, 64.9% (inactive) and 20.3% (inactive); in the assay on HCC-2998 colon, 108% (inactive) and 75.6% (inactive); with KM12 colon it was 99.3% (inactive) and 68.5% (inactive). In the assay on MDA-MB-468 breast, the growth was 36.4% (inactive) and 53.5% (inactive).
Turning to `Cc1ccc2c(c1)nc(-c1ccccc1)n2CC(=O)N=Nc1c(O)[nH]c2ccc(Cl)cc12`, the growth is -20.7% (active) in the assay with SR leukemia; -17% (active) with RPMI-8226 leukemia; -66.9% (active) in the assay with OVCAR-8 ovarian; -52.5% (active) in the assay with OVCAR-5 ovarian; -71.3% (active) in the assay with OVCAR-4 ovarian; -72.6% (active) in the assay on SK-OV-3 ovarian. Further, the growth was -86% (active) in the assay on IGROV1 ovarian; -70.3% (active) with OVCAR-3 ovarian; -32.9% (active) in the assay with HS 578T breast; -73% (active) in the assay on NCI/ADR-RES ovarian; -79.4% (active) with T-47D breast; -72% (active) with BT-549 breast. The growth in the assay on MDA-MB-435 melanoma was -14.2% (active); in the assay with SW-620 colon, 0.844% (active); in the assay on MCF7 breast, -64% (active); in the assay on HCT-116 colon it was -82.5% (active); in the assay on HCC-2998 colon, -71.3% (active); in the assay with KM12 colon it was -56.2% (active). The growth with MDA-MB-468 breast was -70.2% (active).
For the compound `COc1ccc2c(c1)N=c1c-2cc2c(O)[nH]c(=S)n2c1=O`, the growth with SR leukemia was 21.7% (inactive); with RPMI-8226 leukemia, 62.6% (inactive); in the assay on OVCAR-8 ovarian, 53.2% (inactive); with OVCAR-5 ovarian, 53.5% (inactive); with OVCAR-4 ovarian, 86.9% (inactive); in the assay on SK-OV-3 ovarian it was 53.3% (inactive). Besides, the growth in the assay on IGROV1 ovarian is 50% (inactive); in the assay on OVCAR-3 ovarian it was 33.8% (inactive); in the assay on HS 578T breast, 21.5% (inactive); in the assay with NCI/ADR-RES ovarian it was 26.7% (inactive); with T-47D breast it was 46.4% (inactive); with BT-549 breast it was 32.4% (inactive). Also, the growth is 2.49% (active) in the assay with MDA-MB-435 melanoma; 47.4% (inactive) with SW-620 colon; 34.6% (inactive) with MCF7 breast; 28.6% (inactive) with HCT-116 colon; 60.1% (inactive) in the assay on HCC-2998 colon; 42.7% (inactive) with KM12 colon. The growth in the assay with MDA-MB-468 breast was -25.9% (active).
On to `C/C(=N/O)c1ccc(NC(=O)CSc2nnc(-c3ccc(-c4nc5ccc(Cl)cc5[nH]4)cc3)o2)cc1`, for which the growth was 12.3% (inactive) in the assay on SR leukemia; 18.2% (inactive) in the assay on RPMI-8226 leukemia; -31.7% (active) in the assay on OVCAR-8 ovarian; 55.3% (inactive) with OVCAR-5 ovarian; 14.5% (inactive) with OVCAR-4 ovarian; 39.6% (inactive) in the assay on SK-OV-3 ovarian. The growth is 34.5% (inactive) with IGROV1 ovarian; -5.29% (active) in the assay with OVCAR-3 ovarian; -13.3% (active) with HS 578T breast; 88.9% (inactive) in the assay on NCI/ADR-RES ovarian; 11.8% (inactive) with T-47D breast; 14.2% (inactive) with BT-549 breast. Further, the growth with MDA-MB-435 melanoma is -32.9% (active); in the assay on SW-620 colon it was -54.9% (active); in the assay with MCF7 breast, 3.95% (active); with HCT-116 colon, 4.71% (active); in the assay on HCC-2998 colon, 71.2% (inactive); in the assay on KM12 colon it was 2.42% (active). Besides, the growth in the assay on MDA-MB-468 breast was 64.9% (inactive).
As for `COc1ccc(-c2cc(C)nc3[nH]c(=O)sc23)cc1`, the growth is 75.5% (inactive) in the assay on SR leukemia; 69.4% (inactive) in the assay on RPMI-8226 leukemia; 63.5% (inactive) in the assay with OVCAR-8 ovarian; 80.4% (inactive) in the assay on OVCAR-5 ovarian; 2.45% (active) with OVCAR-4 ovarian; 55.9% (inactive) in the assay with SK-OV-3 ovarian. Also, the growth in the assay with IGROV1 ovarian is 62.5% (inactive); in the assay on OVCAR-3 ovarian, 67.1% (inactive); in the assay on HS 578T breast, 48.2% (inactive); in the assay on NCI/ADR-RES ovarian, 62.4% (inactive); in the assay with T-47D breast, -15.1% (active); with BT-549 breast, 58.9% (inactive). Besides, the growth was 78.7% (inactive) with MDA-MB-435 melanoma; 98.1% (inactive) in the assay with SW-620 colon; 83.8% (inactive) in the assay on MCF7 breast; 52.1% (inactive) in the assay on HCT-116 colon; 84.2% (inactive) with HCC-2998 colon; 81.3% (inactive) in the assay on KM12 colon. Further, in the assay with MDA-MB-468 breast, the growth is 76% (inactive).
For the compound `N#C/C(=C/c1ccc(Cl)cc1)c1nnc(NC(=O)c2ccc(-n3c(=O)[nH]c4ccccc4c3=O)cc2)s1`, the growth in the assay on SR leukemia was 62.7% (inactive); with RPMI-8226 leukemia, 70.4% (inactive); in the assay on OVCAR-8 ovarian, 46% (inactive); in the assay with OVCAR-5 ovarian, 83.9% (inactive); in the assay on OVCAR-4 ovarian, 75.3% (inactive); in the assay with SK-OV-3 ovarian, 85% (inactive). Also, the growth is 80.9% (inactive) in the assay on IGROV1 ovarian; 84.6% (inactive) in the assay with OVCAR-3 ovarian; 34.1% (inactive) in the assay with HS 578T breast; 81.5% (inactive) in the assay on NCI/ADR-RES ovarian; 64.2% (inactive) with T-47D breast; 40% (inactive) in the assay with BT-549 breast. In addition, the growth with MDA-MB-435 melanoma is 84.7% (inactive); with SW-620 colon, 73.8% (inactive); in the assay with MCF7 breast it was 38% (inactive); in the assay on HCT-116 colon, 46.4% (inactive); in the assay on HCC-2998 colon, 23.5% (inactive); in the assay with KM12 colon, 23.6% (inactive). Further, the growth in the assay on MDA-MB-468 breast was 34.9% (inactive).
In the case of `COc1cncc(-c2ccc3ncnc(N4CCc5ccc(Cl)cc54)c3c2)c1`, the growth with SR leukemia is 3.37% (active); with RPMI-8226 leukemia, -21.2% (active); with OVCAR-8 ovarian, 39.4% (inactive); with OVCAR-5 ovarian, 30% (inactive); in the assay on OVCAR-4 ovarian, 32% (inactive); in the assay on SK-OV-3 ovarian it was 27.4% (inactive). Moreover, the growth in the assay on IGROV1 ovarian is -63.4% (active); in the assay on OVCAR-3 ovarian, 55.4% (inactive); in the assay with HS 578T breast, 20.1% (inactive); in the assay on NCI/ADR-RES ovarian, 1.41% (active); with T-47D breast it was 14.1% (inactive); in the assay on BT-549 breast, -72.1% (active). Further, the growth in the assay with MDA-MB-435 melanoma is 53.6% (inactive); in the assay on SW-620 colon it was 60.7% (inactive); in the assay on MCF7 breast it was -1.93% (active); with HCT-116 colon, -58% (active); in the assay on HCC-2998 colon, 16.9% (inactive); with KM12 colon, 21.5% (inactive). In the assay on MDA-MB-468 breast, the growth is -67.4% (active).
